# Test results: publication PMC5540273 (PLoS ONE, 2017)
# Where “and” joins values, the source holds several entries; their conditions need not be identical. Identical values can stand only once. Like-named read-outs stand apart in the source and are kept apart here.
# What was measured:
# [1] = system: T1, AMPK-alpha2; conditions: concentration: 1 μM, replicates: in singlicate, n = 1
# T1 construct: gene PRKAA2
# [2] = system: ANKK1; conditions: concentration: 1 μM, replicates: in singlicate; n = 1
# [3] = system: T2, ARK5; conditions: concentration: 1 μM, replicates: in singlicate, n = 1
# T2 construct: gene NUAK1
# [4] = system: T3, ASK1; conditions: concentration: 1 μM, replicates: in singlicate, n = 1
# T3 construct: gene MAP3K5
# [5] = system: T4, ASK2; conditions: concentration: 1 μM, replicates: in singlicate; n = 1
# T4 construct: gene MAP3K6
# [6] = system: AURKA; conditions: concentration: 1 μM, replicates: in singlicate, n = 1
# [7] = system: AURKB; conditions: concentration: 1 μM, replicates: in singlicate, n = 1
# [8] = system: AURKC; conditions: concentration: 1 μM, replicates: in singlicate, n = 1
# [9] = system: AXL; conditions: concentration: 1 μM, replicates: in singlicate, n = 1
# [10] = system: T5, BIKE; conditions: concentration: 1 μM, replicates: in singlicate, n = 1
# T5 construct: gene BMP2K
# [11] = system: BLK; conditions: concentration: 1 μM, replicates: in singlicate, n = 1
# [12] = system: BMPR1A; conditions: concentration: 1 μM, replicates: in singlicate; n = 1
# [13] = system: BMPR1B; conditions: concentration: 1 μM, replicates: in singlicate; n = 1
# [14] = system: BMPR2; conditions: concentration: 1 μM, replicates: in singlicate, n = 1
# [15] = system: BMX; conditions: concentration: 1 μM, replicates: in singlicate; n = 1
# [16] = system: BRAF; conditions: concentration: 1 μM, replicates: in singlicate, n = 1
# [17] = system: T6, BRK; conditions: concentration: 1 μM, replicates: in singlicate, n = 1
# T6 construct: gene PTK6
# [18] = system: BRSK1; conditions: concentration: 1 μM, replicates: in singlicate, n = 1
# [19] = system: BRSK2; conditions: concentration: 1 μM, replicates: in singlicate, n = 1
# [20] = system: BTK; conditions: concentration: 1 μM, replicates: in singlicate, n = 1
# 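Further: KINOMEscan kinase panel screen.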
compound,measurement,setting,value
Nc1nccc(-c2c(-c3ccc(F)cc3)ncn2C2CCN(CC(F)(F)F)CC2)n1 [SB-236560],%Inh,[1],0%
same,%Inh,[2],0%
same,%Inh,[3],0%
same,%Inh,[4],0%
same,%Inh,[5],0%
same,%Inh,[6],2%
same,%Inh,[7],0%
same,%Inh,[8],0%
same,%Inh,[9],46%
same,%Inh,[10],0%
same,%Inh,[11],0%
same,%Inh,[12],0%
same,%Inh,[13],0%
same,%Inh,[14],45%
same,%Inh,[15],0%
same,%Inh,[16],0%
same,%Inh,[17],0%
same,%Inh,[18],40%
same,%Inh,[19],0%
same,%Inh,[20],37%
c1ccc(-c2cc(-c3c[nH]nc3-c3ccccn3)ccn2)cc1 [GW576604],%Inh,[1],0%
same,%Inh,[2],0%
same,%Inh,[3],0%
same,%Inh,[4],4%
same,%Inh,[5],0%
same,%Inh,[6],14%
same,%Inh,[7],0%
same,%Inh,[8],3%
same,%Inh,[9],0%
same,%Inh,[10],23%
same,%Inh,[11],37%
same,%Inh,[12],1%
same,%Inh,[13],0%
same,%Inh,[14],4%
same,%Inh,[15],3%
same,%Inh,[16],0%
same,%Inh,[17],0%
same,%Inh,[18],0%
same,%Inh,[19],0%
same,%Inh,[20],0%
O=C(NCCCN1CCOCC1)c1cccc(Nc2nccc(Nc3ccc(Oc4ccccc4)cc3)n2)c1 [GW663929],%Inh,[1],0%
same,%Inh,[2],20%
same,%Inh,[3],29%
same,%Inh,[4],3%
same,%Inh,[5],0%
same,%Inh,[6],36%
same,%Inh,[7],11%
same,%Inh,[8],14%
same,%Inh,[9],11%
same,%Inh,[10],27%
same,%Inh,[11],95.4%
same,%Inh,[12],0%
same,%Inh,[13],0%
same,%Inh,[14],15%
same,%Inh,[15],54%
same,%Inh,[16],0%
same,%Inh,[17],69%
same,%Inh,[18],6%
same,%Inh,[19],0%
same,%Inh,[20],51%
COc1ccc(COc2cc(-n3cnc4ccccc43)sc2C(N)=O)cc1 [GSK1024304],%Inh,[1],0%
same,%Inh,[2],8%
same,%Inh,[3],14%
same,%Inh,[4],0%
same,%Inh,[5],0%
same,%Inh,[6],2%
same,%Inh,[7],0%
same,%Inh,[8],12%
same,%Inh,[9],0%
same,%Inh,[10],25%
same,%Inh,[11],37%
same,%Inh,[12],0%
same,%Inh,[13],0%
same,%Inh,[14],0%
same,%Inh,[15],0%
same,%Inh,[16],0%
same,%Inh,[17],3%
same,%Inh,[18],0%
same,%Inh,[19],5%
same,%Inh,[20],0%
Nc1nc(-c2ccc3c(N)n[nH]c3c2)cc(N2CCCC2)n1 [GSK2227430],%Inh,[1],0%
same,%Inh,[2],4%
same,%Inh,[3],17%
same,%Inh,[4],0%
same,%Inh,[5],0%
same,%Inh,[6],0%
same,%Inh,[7],0%
same,%Inh,[8],37%
same,%Inh,[9],0%
same,%Inh,[10],33%
same,%Inh,[11],7%
same,%Inh,[12],0%
same,%Inh,[13],0%
same,%Inh,[14],0%
same,%Inh,[15],1%
same,%Inh,[16],0%
same,%Inh,[17],20%
same,%Inh,[18],0%
same,%Inh,[19],0%
same,%Inh,[20],0%
CN1c2ccc(NCc3ccc(F)cc3)cc2-c2c(cnn2C)S1(=O)=O,%Inh,[1],0%
same,%Inh,[2],0%
same,%Inh,[3],0%
same,%Inh,[4],0%
same,%Inh,[5],0%
same,%Inh,[6],0%
same,%Inh,[7],14%
same,%Inh,[8],0%
same,%Inh,[9],0%
same,%Inh,[10],0%
same,%Inh,[11],0%
same,%Inh,[12],0%
same,%Inh,[13],1%
same,%Inh,[14],0%
same,%Inh,[15],0%
same,%Inh,[16],17%
same,%Inh,[17],0%
same,%Inh,[18],0%
same,%Inh,[19],0%
same,%Inh,[20],0%
N#Cc1c(N2CCOCC2)sc(-c2ccn[nH]2)c1-c1ccc(Cl)cc1,%Inh,[1],0%
same,%Inh,[2],0%
same,%Inh,[3],0%
same,%Inh,[4],0%
same,%Inh,[5],0%
same,%Inh,[6],44%
same,%Inh,[7],4%
same,%Inh,[8],0%
same,%Inh,[9],0%
same,%Inh,[10],0%
same,%Inh,[11],0%
same,%Inh,[12],21%
same,%Inh,[13],0%
same,%Inh,[14],17%
same,%Inh,[15],14%
same,%Inh,[16],0%
same,%Inh,[17],8%
same,%Inh,[18],0%
same,%Inh,[19],18%
same,%Inh,[20],8%
O=c1cc(N2CCOCC2)nc2n(Cc3cccc4ccccc34)ccn12 [GSK2333389],%Inh,[1],0%
same,%Inh,[2],0%
same,%Inh,[3],33%
same,%Inh,[4],0%
same,%Inh,[5],15%
same,%Inh,[6],0%
same,%Inh,[7],0%
same,%Inh,[8],14%
same,%Inh,[9],0%
same,%Inh,[10],16%
same,%Inh,[11],21%
same,%Inh,[12],0%
same,%Inh,[13],0%
same,%Inh,[14],0%
same,%Inh,[15],7%
same,%Inh,[16],9%
same,%Inh,[17],0%
same,%Inh,[18],1%
same,%Inh,[19],0%
same,%Inh,[20],0%
Cl.Cl.Cl.Fc1ccc(-c2ncn(C3CCNCC3)c2-c2ccnc(Nc3ccccc3)n2)cc1 [SB-238039],%Inh,[1]; 1 µM,17% and 0%
same,%Inh,[2],0%
same,%Inh,[3]; 1 µM,9% and 10%
same,%Inh,[4]; 1 µM,34% and 1%
same,%Inh,[5],0%
same,%Inh,[6]; 1 µM,16% and 36%
same,%Inh,[7]; 1 µM,25% and 0%
same,%Inh,[8]; 1 µM,0% and 19%
same,%Inh,[9]; 1 µM,0% and 44%
same,%Inh,[10]; 1 µM,0% and 9%
same,%Inh,[11]; 1 µM,56% and 27%
same,%Inh,[12],0%
same,%Inh,[13],0%
same,%Inh,[14]; 1 µM,42% and 11%
same,%Inh,[15],0%
same,%Inh,[16]; 1 µM,19% and 0%
same,%Inh,[17]; 1 µM,0% and 19%
same,%Inh,[18]; 1 µM,0% and 29%
same,%Inh,[19]; 1 µM,7% and 9%
same,%Inh,[20]; 1 µM,0% and 9%
CC(C)(C)n1cnc2c(N)ncnc21 [SKF-97359],%Inh,[1],0%
same,%Inh,[2],0%
same,%Inh,[3],19%
same,%Inh,[4],0%
same,%Inh,[5],0%
same,%Inh,[6],0%
same,%Inh,[7],15%
same,%Inh,[8],0%
same,%Inh,[9],45%
same,%Inh,[10],0%
same,%Inh,[11],0%
same,%Inh,[12],0%
same,%Inh,[13],0%
same,%Inh,[14],36%
same,%Inh,[15],0%
same,%Inh,[16],0%
same,%Inh,[17],0%
same,%Inh,[18],0%
same,%Inh,[19],3%
same,%Inh,[20],19%
